Test results: the supplement of paper PMC13380429

Test system: Vero E6 infected with SARS-CoV-2
Experiment: inhibition of SARS-CoV-2 cytopathic effect; higher = more antiviral protection, active = above 15
Conditions: 48 h

Measured: inhibition of SARS-CoV-2 cytopathic effect

Cc1sc2c(c1C)C(c1ccc(Cl)cc1)=N[C@@H](CC(=O)Nc1ccc(OCCOCCOCCOCCNc3cccc4c3C(=O)N(C3CCC(=O)NC3=O)C4=O)cc1)c1nnc(C)n1-2 (stereo not given in full)
inactive: 1 nM -0.01% | 8.33 nM -1.32% | 100 nM -2.57% | 833.33 nM 1.39% | 10000 nM -3.1%

O=C(O)CCCCCCNC1c2ccccc2CCc2ccccc21 [amineptine]
inactive: 1 nM -0.8% | 8.33 nM -0.3% | 100 nM -1.15% | 833.33 nM -1.42% | 10000 nM -0.04%

C[C@H]1CN(C[C@H](Cc2ccccc2)C(=O)NCC(=O)O)CC[C@@]1(C)c1cccc(O)c1 [alvimopan]
inactive: 1 nM 1.74% | 8.33 nM 3.07% | 100 nM 3.04% | 833.33 nM -0.26% | 10000 nM 2.12%

COC[C@@H](c1ccc(C(F)(F)F)cc1)N1CCN(C2(C)CCN(C(=O)c3c(C)ncnc3C)CC2)C[C@@H]1C [vicriviroc]
inactive: 1 nM -0.96% | 8.33 nM -0.11% | 100 nM -0.52% | 833.33 nM 0.02% | 10000 nM -0.9%

CCOCCn1c(C2CCN(CCc3ccc(C(C)(C)C(=O)O)cc3)CC2)nc2ccccc21 [bilastine]
inactive: 1 nM -1.57% | 8.33 nM -0.88% | 100 nM -1.39% | 833.33 nM -1.14% | 10000 nM -0.38%

CCS(=O)(=O)CCn1c([N+](=O)[O-])cnc1C [tinidazole]
inactive: 1 nM -3.22% | 8.33 nM -2.91% | 100 nM 1.02% | 833.33 nM 4.13% | 10000 nM -0.87%
